Screening data (PubChem BioAssay)
This is a sample that favours compounds with a hit; in the whole collection about 12% have one here.
JMJD2A Tudor inh: JMJD2A Tudor domain (human) inhibition. 390,000 compounds, 4.4% hits. AlphaScreen JMJD2A-Tudor / H3K4me3 peptide binding. AID 504339. Potency, µM (highest dose often 114 µM), without a hit: at the highest dose activity change, negative = inhibition, most hits filed as inhibitors; also: % is scaled to controls: 0 for no effect and ±100 for the full control effect; nearly all actives have a fitted effect of over 50% in size
Target sequence (O75164 whole entry, looked up, the tested form may be a part): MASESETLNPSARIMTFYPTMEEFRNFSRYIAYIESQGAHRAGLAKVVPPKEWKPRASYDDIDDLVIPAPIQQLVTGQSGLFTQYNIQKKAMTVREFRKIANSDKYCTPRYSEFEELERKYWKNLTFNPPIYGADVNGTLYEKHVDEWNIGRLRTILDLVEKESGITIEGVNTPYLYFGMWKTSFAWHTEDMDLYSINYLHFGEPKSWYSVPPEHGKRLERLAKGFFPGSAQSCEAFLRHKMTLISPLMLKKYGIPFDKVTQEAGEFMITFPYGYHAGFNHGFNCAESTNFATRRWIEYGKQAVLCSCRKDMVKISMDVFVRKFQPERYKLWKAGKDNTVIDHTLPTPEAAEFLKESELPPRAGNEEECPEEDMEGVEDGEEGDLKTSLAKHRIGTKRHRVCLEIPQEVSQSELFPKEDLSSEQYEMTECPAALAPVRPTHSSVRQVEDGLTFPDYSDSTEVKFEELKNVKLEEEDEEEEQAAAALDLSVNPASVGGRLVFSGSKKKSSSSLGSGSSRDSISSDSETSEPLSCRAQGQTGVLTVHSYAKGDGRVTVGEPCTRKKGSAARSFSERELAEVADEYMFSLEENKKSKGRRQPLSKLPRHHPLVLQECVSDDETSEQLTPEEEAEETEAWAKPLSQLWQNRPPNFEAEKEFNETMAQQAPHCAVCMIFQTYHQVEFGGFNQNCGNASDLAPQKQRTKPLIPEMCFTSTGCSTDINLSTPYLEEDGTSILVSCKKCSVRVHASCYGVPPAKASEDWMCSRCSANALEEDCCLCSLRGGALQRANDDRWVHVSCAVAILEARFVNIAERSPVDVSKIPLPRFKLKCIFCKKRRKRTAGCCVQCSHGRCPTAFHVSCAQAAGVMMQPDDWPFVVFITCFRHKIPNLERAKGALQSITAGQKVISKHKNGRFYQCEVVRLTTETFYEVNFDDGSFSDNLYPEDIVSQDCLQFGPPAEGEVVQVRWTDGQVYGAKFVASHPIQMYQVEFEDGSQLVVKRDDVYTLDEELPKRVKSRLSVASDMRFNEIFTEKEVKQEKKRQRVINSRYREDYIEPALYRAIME
BAZ2B inh: inhibitors of human BAZ2B bromodomain; Q9UIF8; AlphaScreen BAZ2B-H3K14Ac peptide displacement; Potency, µM (series often up to 114 µM), for inactives: at the top dose activity change, negative = inhibition, usual class: inhibitors; 360,000 compounds, 4.4% hits; AID 504333; also: % is scaled to controls: 0 for no effect and ±100 for the full control effect; nearly all actives have a fitted effect of over 60% in size
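Multi-concentration screen (max 110 uM) measuring displacement of acetylated histone H3 peptide from BAZ2B by AlphaScreen, using 50 nM protein, 50 nM peptide and 10 ug/mL streptavidin donor plus Ni-chelate acceptor beads.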
L3MBTL1 block: L3MBTL1 (human) inhibition. Q9Y468. AlphaScreen L3MBTL1–H3K9me1 peptide binding. Potency, µM (top dose mostly 57.1 µM), without a hit: at the top dose activity, negative = inhibition, most hits filed as inhibitors. 230,000 compounds, 0.66% hits. AID 485360; also: % is scaled to controls: 0 for no effect and ±100 for the full control effect; nearly all actives have a fitted effect of over 60% in size
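Read-out is AlphaScreen signal from streptavidin donor and nickel chelate acceptor beads (10 ug/mL final each) bridging L3MBTL1 (50 nM) and biotinylated K9-monomethylated H3(1-15) peptide (75 nM), after 30 min compound exposure at room temperature.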
G9a inh: G9a (human) methyltransferase inhibition. G9a H3K9 monomethylation, AlphaScreen, 2 h. Potency, µM (series often up to 102 µM), without a hit: at the top dose activity, negative = inhibition, hits mostly inhibitors. 350,000 compounds, 8.8% hits. AID 504332; also: % is scaled to controls: 0 for no effect and ±100 for the full control effect; nearly all actives have a fitted effect of over 75% in size
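Compounds were preincubated with 20 nM G9a for 15 min, after which biotinylated H3K9 peptide (500 nM) and SAM (20 uM) started a 2 h room-temperature reaction. Monomethylated product was quantified by antibody-based AlphaScreen chemiluminescence.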
HP1b binding inh: inhibitors of HP1-beta chromodomain binding to methylated histone tails; Potency, µM (top dose mostly 114 µM), for inactives: at the highest dose activity change, negative = inhibition, hits mostly inhibitors; P83916; AlphaScreen HP1-beta / biotin-H3K9me3 peptide binding; AID 540317; 390,000 compounds, 0.56% hits; also: nearly all actives have a fitted effect of over 70% in size
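AlphaScreen: HP1-beta (50 nM) preformed 30 min with biotin-H3(1-18)K9me3 peptide (50 nM) in PBS pH 7.4, 0.01% Tween-20. Compound added for 30 min at RT, then streptavidin donor/nickel chelate acceptor beads (10 ug/mL) for 30 min.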
Sfp inh: Sfp phosphopantetheinyl transferase inhibition | Q9F4F7 | Biochemical Sfp PPTase activity, qHTS | Potency, µM, for the others: largest response in the series, negative = inhibition, actives largely listed as inhibitors | 310,000 compounds, 3.5% hits | AID 1490;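 also: the enzyme is Sfp with the accession as filed and its product quenches rhodamine fluorescence; 0% = enzyme reaction without inhibitor and -100% = no enzyme wells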
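Buffer: 50 mM Hepes-Na pH 7.6, 10 mM MgCl2, 0.01% Nonidet P-40, 0.01% BSA. Enzyme 15 nM, pre-exposed to compound 15 min; substrates then added and fluorescence change tracked over 30 min.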
Active calls of the source: *; [ ] = another dose, or the depositor's remark. Calls follow the shape of the dose curve; as a rule, active = well fitted curve in the direction sought with a large enough effect; inconclusive = small, poorly fitted or top-dose-only effect, or another doubt; inactive = no such curve, though single readings can be large; an effect the other way counts as inactive or inconclusive. Potency is read from the fitted curve at half-maximal effect.

For CC1CN(Cc2ccccc2Cl)CC(C)O1 (configuration not stated) the results were JMJD2A Tudor inh 4.47µM*, BAZ2B inh 31.6µM*, G9a inh 8.91µM*, HP1b binding inh inconclusive and Sfp inh inconclusive.
COc1ccc(Br)c(C(=O)N(C)CC(=O)Nc2ccc(N3CCOCC3)cc2)c1 was read as JMJD2A Tudor inh -15.8%, BAZ2B inh 0.9%, L3MBTL1 block 0.2%, G9a inh 20µM* and HP1b binding inh 4.4%.
`CCOC(=O)c1c(C)n(C)c2ccc(OC)c(NC(=O)CN3CCN(Cc4ccccc4)CC3)c12` gave JMJD2A Tudor inh -24.3%, BAZ2B inh -31.5%, L3MBTL1 block -2.5%, G9a inh -44.1%, HP1b binding inh 20.4% and Sfp inh 2.7%.
CCOC(=O)c1cc(C#N)c(SCc2cccc3ccccc23)nc1C was read as JMJD2A Tudor inh 23.6%, BAZ2B inh 11.6%, G9a inh 37.7%[59 µM], HP1b binding inh 48.9% and Sfp inh 19.5%.
`CCn1nc(C)c([N+](=O)[O-])c1C(=O)NNC(=O)c1ccccc1Cl` gave JMJD2A Tudor inh -0.7%, BAZ2B inh -4.6%, L3MBTL1 block 10.1%, G9a inh -32.2%, HP1b binding inh 17.3% and Sfp inh 4.0%.
`CCc1noc(C)c1C(=O)Nc1ccc(Cl)c(S(=O)(=O)N2CCCCC2)c1` gave JMJD2A Tudor inh -18.5%, BAZ2B inh 5.6%, L3MBTL1 block 1.5%, G9a inh inconclusive and HP1b binding inh 19.7%.
COC(=O)c1c(C)[nH]c(C)c1-c1ccc(C)cc1 was read as JMJD2A Tudor inh -34.7%, BAZ2B inh inconclusive, G9a inh -13.4%, HP1b binding inh -17.0% and Sfp inh 9.2%.
COc1cc2[nH]c(=S)n(CC3CCCO3)c(=O)c2cc1OC (configuration not stated) was read as JMJD2A Tudor inh 79.4µM*, BAZ2B inh 2.9%, G9a inh inconclusive, HP1b binding inh 23.8% and Sfp inh -1.6%.
`CCOC(=O)CSc1nc2c([nH]c3ccccc32)c(=O)n1-c1ccc(OC)cc1` gave JMJD2A Tudor inh 20µM*, BAZ2B inh -3.9%, G9a inh 3.3%[59 µM] and HP1b binding inh 6.4%.
For O=C(Cn1nnc(-c2cccs2)n1)Nc1ccccc1C(F)(F)F the results were JMJD2A Tudor inh -4.3%, BAZ2B inh -11.8%, L3MBTL1 block 5.2%, G9a inh 17.0%, HP1b binding inh 21.6% and Sfp inh 6.2%.
Screening CN(CC(=O)Nc1ccc(F)cc1)C(=O)CCc1nc2sc3c(c2c(=O)[nH]1)CCCC3 returned JMJD2A Tudor inh -29.7%, BAZ2B inh -3.8%, L3MBTL1 block inconclusive, G9a inh 56.2µM* and HP1b binding inh 14.8%.
`O=C(Nc1ccc(S(=O)(=O)N2CCCC2)cc1)c1c(F)cccc1F` gave JMJD2A Tudor inh -16.0%, BAZ2B inh -5.1%, G9a inh 14.3%, HP1b binding inh 11.4% and Sfp inh 4.9%.
Screening CCn1c(SCC(=O)N/N=C/c2ccc(OC)c(OC)c2)nc2ccccc21 returned JMJD2A Tudor inh -18.8%, BAZ2B inh 1.3%, L3MBTL1 block -2.3%, G9a inh 3.7%[59 µM], HP1b binding inh 24.4% and Sfp inh 12.7%.
Screening COCCn1c(C)cc(/C=C2/NC(=O)N(Cc3ccc(C)cc3)C2=O)c1C returned JMJD2A Tudor inh -33.3%, BAZ2B inh -27.6%, L3MBTL1 block -28.7%, G9a inh 15.8µM*, HP1b binding inh -12.1% and Sfp inh 2.1%.
`O=c1c(S(=O)(=O)c2ccccc2)cn(Cc2ccc(F)cc2)c2cc(N3CCCCC3)c(F)cc12` gave JMJD2A Tudor inh -2.0%, BAZ2B inh -1.3%, G9a inh 9.8%[59 µM] and HP1b binding inh 66.6%.
Screening CCOc1ccc(CC(=O)NC2CC(C)(C)N(C)C(C)(C)C2)cc1OCC returned JMJD2A Tudor inh 0.0%, BAZ2B inh 16.3%, L3MBTL1 block 4.9%, G9a inh -14.5%[12.7 µM] and HP1b binding inh 42.5%.
`Cc1ccc(C2NCCS2)cc1` (configuration not stated) gave JMJD2A Tudor inh -11.6%, BAZ2B inh -0.1%, G9a inh 44.7µM*, HP1b binding inh 27.9% and Sfp inh -13.2%.
CC(C)C1Cc2c(sc3c2c(=O)n(-c2ccccc2)c2n[nH]c(=S)n32)CO1 (configuration not stated) was read as JMJD2A Tudor inh 20µM*, BAZ2B inh -18.4%, G9a inh 1.26µM*, HP1b binding inh 3.3% and Sfp inh -12.8%.
`CC(NC(=O)Cn1c(=O)oc2cc(S(=O)(=O)NCc3ccccc3)ccc21)c1ccccc1` (configuration not stated) gave JMJD2A Tudor inh -23.3%, BAZ2B inh -11.5%, G9a inh 6.7%[59 µM] and HP1b binding inh 14.7%.
O=S(=O)(Nc1ccc(N2CCOCC2)cc1)c1cc(Cl)ccc1Cl was read as JMJD2A Tudor inh inconclusive, BAZ2B inh -31.2%, G9a inh 44.7µM*, HP1b binding inh -6.4% and Sfp inh 3.0%.
`Cn1c(SCC(=O)NCc2ccc3c(c2)OCO3)nnc1C1COc2ccccc2O1` (configuration not stated) gave JMJD2A Tudor inh -13.7%[11.4 µM], BAZ2B inh -14.4%, G9a inh 7.7%[59 µM], HP1b binding inh -16.4% and Sfp inh -1.9%.
`O=c1[nH]nc(CNc2ccc(O)cc2)c2ccccc12` gave JMJD2A Tudor inh -20.7%, BAZ2B inh inconclusive, G9a inh 11.2µM*, HP1b binding inh 9.9% and Sfp inh inconclusive.
CCOC(=O)Cc1csc(N/N=C\c2cccc(Br)c2)n1 was read as JMJD2A Tudor inh 28.2µM*, BAZ2B inh -2.6%, L3MBTL1 block -6.0%, G9a inh -27.5%[0.0925 µM], HP1b binding inh 8.4% and Sfp inh -25.8%.
`C#CCOCCOCCOCCNc1nc(N2CCN(C(=O)[C@H]([C@@H](C)CC)n3cc(CCCCN)nn3)CC2)nc(N2CCN(C(=O)[C@H](CCCCN)n3cc(CCCC)nn3)CC2)n1` gave JMJD2A Tudor inh -21.5%, BAZ2B inh -0.6%, L3MBTL1 block 6.8%, G9a inh 20.4%[2.33 µM] and HP1b binding inh 10.1%.
CCOc1cc(-c2ccc3c(c2)OCO3)cc(=[O+]CC)c2c(C)oc(C)c12 was read as JMJD2A Tudor inh 56.2µM* and HP1b binding inh inconclusive.
For CCC(=O)N1CCc2cc(S(=O)(=O)NCCC(=O)Nc3ccc(C)cc3)ccc21 the results were JMJD2A Tudor inh -15.0%, G9a inh -2.9%[59 µM] and HP1b binding inh 20.4%.
CCOc1cc(N2CCOCC2)c(OCC)cc1NC(=O)c1ccc(=O)n(Cc2ccccc2)n1 was read as BAZ2B inh -2.4%, L3MBTL1 block -7.5%, G9a inh 21.9% and Sfp inh 9.8%.
